According to PubChem BioAssay:
Active and inactive are the calls of the source.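 Rule for the calls, unless noted: active = NADPH fluorescence slope more negative than the mean of all samples by about 3 SD, 99.7% confidence; inactive = the rest.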

Experiments:
[1] = inhibitors of TNFa-induced NFkB p65 translocation, primary screen, imaging, HUVEC, MLSMR starter and 10KST1 sets (AID 438;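 active = inhibition above 20% together with a positive visual image hit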;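 note: compound added about 3h40 before a 20 min TNFalpha stimulation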;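 for inhibition: signal is the nuclear over cytoplasmic p65 intensity ratio per well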); details: HUVEC TNFa-induced p65 nuclear translocation; cell count: measured here: nuclei count (cytotoxicity indicator), at 2.08 µM unless noted; inhibition: at 2 µM, stronger effect = higher value unless noted
[2] = inhibitors of mutant huntingtin aggregation, primary screen, imaging, exon1htt(103Q)mCFP cells, high-content imaging (AID 483;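 active = visual image review flags a hit and inhibition of aggregation exceeds 20%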;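 note: compound exposure lasted 3 days before fixation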;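 for nuclei count: percent of the per-plate median nuclei count of sample wells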); details: exon1htt(103Q)mCFP cell line, aggregate imaging, at 2 µM; inhibition of aggregation: stronger effect = higher value; nuclei count: measured here: cell count, toxicity
[3] = inhibitors of E-selectin induction by TNFa, primary screen, imaging, HUVEC, immunofluorescence, MLSMR starter and 10KST1 sets (AID 487;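 active = visually confirmed hit in the image check and inhibition above 20%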;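 for inhibition: signal is fraction of cell area covered by stained E-selectin grains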;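 for nuclei count: 100% = median nuclei count of all wells on the same plate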); details: HUVEC TNFalpha-induced E-selectin immunofluorescence imaging, at 2 µM; inhibition: stronger effect = higher value; nuclei count: measured here: cell number, toxicity
[4] = biological target: Voltage-gated potassium channel subunit beta-2 (Rattus norvegicus) (UniProt P62483); assay: KvBeta enzyme negative modulators, primary screen, biochemical, NADPH fluorescence (AID 622;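 active = fluorescence slope higher than the sample average by over 3 SD, cut at about -0.22 in these data, passing the limit was not always enough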;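 note: slope of raw intensity against log time taken from 70 to 1610 s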); details: recombinant KvBeta, 4-cyanobenzaldehyde reduction, at 10 µM, stronger effect = higher value
Sequence of Voltage-gated potassium channel subunit beta-2 (Rattus norvegicus) (P62483 whole entry, looked up): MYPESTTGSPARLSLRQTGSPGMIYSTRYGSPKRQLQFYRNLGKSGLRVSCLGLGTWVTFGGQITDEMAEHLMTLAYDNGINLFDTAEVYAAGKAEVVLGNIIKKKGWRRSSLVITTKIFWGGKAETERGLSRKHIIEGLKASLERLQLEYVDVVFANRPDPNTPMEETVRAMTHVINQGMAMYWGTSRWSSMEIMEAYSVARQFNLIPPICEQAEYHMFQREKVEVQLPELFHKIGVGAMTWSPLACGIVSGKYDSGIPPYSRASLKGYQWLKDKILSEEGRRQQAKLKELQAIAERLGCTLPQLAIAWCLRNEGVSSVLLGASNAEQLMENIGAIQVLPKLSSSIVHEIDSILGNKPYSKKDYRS

[5] = biological target: Voltage-gated potassium channel subunit beta-2 (Rattus norvegicus) (UniProt P62483); assay: KvBeta positive modulators, primary screen, biochemical, NADPH fluorescence (AID 623); details: Recombinant KvBeta, NADPH fluorescence decrease slope, 10 min; at 10 µM; stronger effect = lower value;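 note: fluorescence intensity change per second fitted from 20 to 320 s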
[6] = biological target: Alpha-2C adrenergic receptor (Homo sapiens) (UniProt P18825); assay: modulators of alpha2C/GIRK thallium flux, primary screen, cell-based, HEK293 alpha2C/GIRK1/2 (AID 624;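 active = fluorescence slope after compound addition differing from the mean of all screened samples at 99.7% confidence, in either direction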;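 note: slope of fluorescence ratio to pre-addition baseline per second over 15 to 24 s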); details: thallium flux BTC fluorescence, at 10 µM, actives lie on both sides
Sequence of Alpha-2C adrenergic receptor (Homo sapiens) (P18825 whole entry, looked up): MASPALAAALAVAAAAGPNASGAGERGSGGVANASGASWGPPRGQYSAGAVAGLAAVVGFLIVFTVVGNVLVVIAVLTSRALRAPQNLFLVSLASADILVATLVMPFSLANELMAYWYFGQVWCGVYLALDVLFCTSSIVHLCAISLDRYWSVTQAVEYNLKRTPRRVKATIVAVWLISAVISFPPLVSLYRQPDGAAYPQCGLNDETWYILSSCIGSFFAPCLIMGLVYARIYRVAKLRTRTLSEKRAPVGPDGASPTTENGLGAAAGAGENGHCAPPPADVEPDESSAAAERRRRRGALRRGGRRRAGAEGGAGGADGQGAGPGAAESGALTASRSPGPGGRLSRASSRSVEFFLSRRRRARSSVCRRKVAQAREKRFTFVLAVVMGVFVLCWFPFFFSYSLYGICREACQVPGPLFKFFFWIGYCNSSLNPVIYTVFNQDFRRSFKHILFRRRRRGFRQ

[7] = inhibitors of Sendai virus-induced IRF3 signaling, primary screen, TLR/RLR signaling modifier project, cell-based, Sendai virus stimulus, luciferase, 10K MLSCN set (AID 602276;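 active = inhibition at or above 50% at 10 µM; inactive = inhibition below 50%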;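 note: firefly luciferase from ISG56 promoter only with Renilla not read in this screen; 0% = Sendai virus plus DMSO and 100% = medium plus DMSO without virus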); details: HEK293 RL24 IRF3 luciferase reporter, at 10 µM, stronger effect = higher value
[8] = inhibitors of poly I:C-induced TLR3 signaling, primary screen, cell-based, poly I:C stimulus, luciferase, 10K MLSCN set (AID 602277;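 active = inhibition of the reporter signal at or above 50%; inactive = inhibition below 50%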); details: HEK293-TLR3 RL24 IRF3 luciferase reporter, at 10 µM, stronger effect = higher value

Structure (SMILES) | cell count [1] | inhibition [1] | inhibition of aggregation [2] | nuclei count [2] [%] | inhibition [3] | nuclei count [3] [%] | fluorescence slope [4] | NADPH fluorescence slope [5] | slope [6] | inhibition [7] | inhibition [8]
CC(=NCCCO)c1c(O)n(Cc2ccccc2)c(=O)[nH]c1=O | 374 | -1.2% (inactive) | -15.8% (inactive) | 113 | -197% (inactive) | 130 | -0.384 (inactive) | -3.6e-05 (inactive) | 0.00369 (inactive) | 13% (inactive) | 11% (inactive)
CC1CCC(C(=O)NC(C(=O)N2CCC3(CC2)OCCO3)C(C)C)CC1 (stereo not drawn) | 251 | 3.4% (inactive) | 0.1% (inactive) | 97.2 | 1.3% (inactive) | 88 | -0.399 (inactive) | -0.00014 (inactive) | 0.00626 (inactive) | 5.72% (inactive) | 20.1% (inactive)
O=C(c1ccc2nc(-c3ccco3)c(-c3ccco3)nc2c1)N1CCC2(CC1)OCCO2 | 597 | -12.6% (inactive) | -4.6% (inactive) | 93.5 | 9% (inactive) | 105 | -0.104 (inactive) | -5.1e-06 (inactive) | 0.00382 (inactive) | -1.04% (inactive) | -7.99% (inactive)
CCN1c2nc3ccccn3c(=O)c2CC2(C(=O)N(C)C(=O)N(C)C2=O)C1C (stereo not drawn) | 359 | 4.3% (inactive) | -17.6% (inactive) | 104 | -34% (inactive) | 114 | -0.482 (inactive) | 1.6e-06 (inactive) | 0.00491 (inactive) | 19% (inactive) | 19.6% (inactive)
O=C1CC(N2CCC(n3c(=O)[nH]c4ccccc43)CC2)C(=O)N1c1ccc(F)cc1 (stereo not drawn) | 366 | 3.6% (inactive) | 6.3% (inactive) | 90.7 | -52.5% (inactive) | 93.7 | -0.315 (inactive) | 1.5e-05 (inactive) | 0.0029 (inactive) | 6.41% (inactive) | 18.8% (inactive)
O=C(NCc1ccccn1)c1ccccc1Cl | 627 | -0.6% (inactive) | 2.9% (inactive) | 111 | -26.1% (inactive) | 92.5 | -0.532 (inactive) | -5.9e-05 (inactive) | 0.00536 (inactive) | 10.8% (inactive) | 10.8% (inactive)
CC(C)C(=O)c1cn(Cc2ccccc2C#N)c2ccccc12 | 504 | 3.5% (inactive) | 11.4% (inactive) | 72.7 | -24.8% (inactive) | 99.8 | -0.376 (inactive) | 3.6e-05 (inactive) | 0.00712 (inactive) | 17.4% (inactive) | 20.1% (inactive)
CC(=O)C1C(=O)NC23CCCCC2C1c1ccccc1O3 (stereo not drawn) | 622 | 3.3% (inactive) | 2.2% (inactive) | 109 | 25.3% (inactive) | 99.5 | -0.357 (inactive) | 4e-05 (inactive) | 0.0063 (inactive) | 4.02% (inactive) | 14.8% (inactive)
CCCC(C)C1C(C#N)=C(N)Oc2c1c(=O)oc1ccccc21 (stereo not drawn) | 547 | -13.2% (inactive) | 9.9% (inactive) | 86.4 | -29.8% (inactive) | 108 | -0.422 (inactive) | 2.9e-06 (inactive) | 0.00396 (inactive) | 7.33% (inactive) | 22.2% (inactive)
COc1ccc(CC[n+]2cc(/N=C(\C)[O-])on2)cc1OC | 648 | -23.5% (inactive) | -6% (inactive) | 130 | 48.2% (inactive) | 95.3 | -0.574 (inactive) | 6e-06 (inactive) | 0.00583 (inactive) | 7.77% (inactive) | 25.3% (inactive)
Cc1cc(C)c(C(=O)CN2CCOCC2)c(C)c1 | 408 | 7.3% (inactive) | 7.9% (inactive) | 89.5 | -77.5% (inactive) | 115 | -0.419 (inactive) | -0.000154 (inactive) | 0.00628 (inactive) | 13.2% (inactive) | 24.8% (inactive)
CN1C(=O)N(C)C(=O)C2(Cc3ccccc3N3CCOCC32)C1=O (stereo not drawn) | 547 | -5.7% (inactive) | -30.5% (inactive) | 92.5 | -43.9% (inactive) | 148 | -0.363 (inactive) | 3.8e-05 (inactive) | 0.00653 (inactive) | 16.2% (inactive) | 24.6% (inactive)
CC(=O)Nc1ccc(OC(=O)c2ccccc2N)cc1 | 292 | -3.4% (inactive) | -8.5% (inactive) | 76.3 | -96.3% (inactive) | 111 | -0.447 (inactive) | -1.3e-05 (inactive) | 0.00336 (inactive) | 3.45% (inactive) | 27.2% (inactive)
Cc1ccc(OCC(=O)NCCN2CCN(C(=O)COc3ccc(C)cc3)CC2)cc1 | 635 | -0.2% (inactive) | 9.1% (inactive) | 94.7 | -103% (inactive) | 103 | -0.611 (inactive) | -2.9e-05 (inactive) | 0.00522 (inactive) | -9.99% (inactive) | -18.3% (inactive)
CCOc1ccc(C2SCC(=O)Nc3c2c(=O)[nH]n3C2CCCCCC2)cc1 (stereo not drawn) | 286 | 23.8% (inactive) | 7.5% (inactive) | 88.4 | -14.2% (inactive) | 102 | -0.408 (inactive) | -2.7e-05 (inactive) | 0.00778 (inactive) | -12.2% (inactive) | 98.8% (active)
CC(C)OCCCNC(=O)c1c(N)n(CC2CCCO2)c2nc3ccccc3nc12 (stereo not drawn) | 430 | -6.7% (inactive) | -14.6% (inactive) | 75 | -83% (inactive) | 196 | -0.0369 (inactive) | 2e-05 (inactive) | 0.00623 (inactive) | 11.4% (inactive) | 19.9% (inactive)
O=c1[nH]c(=O)n(CCc2ccc(F)cc2)c(O)c1C=NCCCn1ccnc1 | 544 | 2.2% (inactive) | -7.2% (inactive) | 110 | 2.2% (inactive) | 102 | -0.589 (inactive) | -3.2e-05 (inactive) | 0.00323 (inactive) | 13.3% (inactive) | 24% (inactive)
Cc1ccc(CC2C(=O)N(C)C(=O)N(C)C2=O)s1 | 451 | 2.6% (inactive) | 2% (inactive) | 109 | 40.2% (inactive) | 101 | -0.471 (inactive) | -4.3e-05 (inactive) | 0.00411 (inactive) | 1.08% (inactive) | 25% (inactive)
CCc1ccc(OCCCN=C(C)c2c(O)n(C)c(=O)n(C)c2=O)cc1 | 627 | 0.2% (inactive) | -0.8% (inactive) | 84.3 | 23.8% (inactive) | 95.1 | -0.385 (inactive) | 2.2e-06 (inactive) | 0.00351 (inactive) | 11.6% (inactive) | 14.8% (inactive)
Cc1ccc(Cn2c(C)c3cnn(CC(=O)N4CCC5(CC4)OCCO5)c(=O)c3c2C)cc1 | 471 | -6.5% (inactive) | -6.5% (inactive) | 110 | -135% (inactive) | 110 | -0.332 (inactive) | -6.2e-05 (inactive) | 0.0048 (inactive) | 9.46% (inactive) | -2.44% (inactive)
CCOP(=S)(OCC)c1ccc(N(C)C)cc1 | 670 | -1% (inactive) | 18.4% (inactive) | 68.7 | -113% (inactive) | 117 | -0.572 (inactive) | 3.8e-05 (inactive) | 0.00443 (inactive) | -17.4% (inactive) | -4.41% (inactive)
CCCNS(=O)(=O)c1ccc(OCC(=O)N2CCN(Cc3ccccc3)CC2)cc1 | 296 | -7.1% (inactive) | -5% (inactive) | 115 | -3.1% (inactive) | 110 | -0.476 (inactive) | -7e-05 (inactive) | 0.00533 (inactive) | -3.33% (inactive) | -4.45% (inactive)
O=c1c2ccccc2nc(CSc2ncnc3nc[nH]c23)n1-c1ccccc1 | 546 | 2.3% (inactive) | 2.9% (inactive) | 106 | -123% (inactive) | 103 | -0.492 (inactive) | -9.1e-05 (inactive) | 0.00489 (inactive) | -0.567% (inactive) | 13.7% (inactive)
Cc1ccc2nc(N3CCN(C)CC3)[nH]c2c1 | 369 | -15.9% (inactive) | 5.5% (inactive) | 87.6 | 5.8% (inactive) | 97.7 | -0.506 (inactive) | 4.2e-05 (inactive) | 0.00535 (inactive) | -66.5% (inactive) | -98.1% (inactive)
O=C(C(Cc1ccccc1)NS(=O)(=O)c1ccc(F)cc1)N1CCC2(CC1)OCCO2 (stereo not drawn) | 381 | -11.2% (inactive) | -7% (inactive) | 99.8 | -43.8% (inactive) | 122 | -0.437 (inactive) | 8.6e-06 (inactive) | 0.00508 (inactive) | 11.2% (inactive) | 37.1% (inactive)
Cc1ccccc1-n1c(O)c(C=NCCN2CCOCC2)c(=O)[nH]c1=O | 335 | -9.5% (inactive) | -8.6% (inactive) | 138 | -110% (inactive) | 135 | -0.432 (inactive) | -2.7e-05 (inactive) | 0.00516 (inactive) | 1.33% (inactive) | -0.798% (inactive)
O=C(O)C1(c2ccc(Cl)cc2)CCC1 | 433 | 7.5% (inactive) | 1.5% (inactive) | 104 | -422% (inactive) | 158 | -0.461 (inactive) | 2.3e-05 (inactive) | 0.00643 (inactive) | 12.9% (inactive) | 21.3% (inactive)
COc1ccccc1/C=C1/C(=N/O)C2CCN1CC2 | 548 | -15% (inactive) | -6.2% (inactive) | 76.9 | 42.2% (inactive) | 105 | -0.467 (inactive) | -1.3e-05 (inactive) | 0.00314 (inactive) | 9.04% (inactive) | 36.5% (inactive)
